Laboratory results published in PubChem BioAssay AID1224854 (National Center for Advancing Translational Sciences (NCATS), 2016).
Records with an inconclusive call do not appear. A call without a number means that no potency is given here. Activity calls are given as the source filed them. Calls come from the whole dose curve; as a rule, active = well fitted activation curve with a large enough effect; inconclusive = small, poorly fitted or top-dose-only effect; inactive = flat fitted curve, though single readings scatter.

assay: Cell viability assay for measurement of the protective activity of small molecules against cell death caused by Zika virus infection in human astrocytoma cells; details: SNB-19 Zika virus cytoprotection, ATP luminescence, 72 h; series mostly up to 46.1 µM
Method in brief: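 Percent inhibition of Zika-induced cell death derived from ATP-content luminescence after 72 h at 37 C. Compounds were added to SNB-19 cells 1 h before virus at 2 FFU/cell.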

| SMILES | Potency |
| --- | --- |
| N#CC1(c2ccc(NC(=O)c3cccnc3NCc3ccncc3)cc2)CCCC1 | inactive |
| CCCCCCCC/C=C/C(=O)O | inactive |
| O=C(O)c1ccccc1NCCc1ccccc1 | inactive |
| O=C(CS)Nc1ccccc1 | inactive |
| CCN(CC)c1ccc(C(=C2C=CC(=[N+](CC)CC)C=C2)c2cc(S(=O)(=O)O)ccc2S(=O)(=O)[O-])cc1 | inactive |
| N[C@H](CSC(c1ccccc1)(c1ccccc1)c1ccccc1)C(=O)O | inactive |
| O=S(=O)(O)c1ccc2nc(-c3ccccc3)[nH]c2c1 | inactive |
| CN(C)c1ccc2cc(C(=O)N[C@@H](CCCN=C(N)CCl)C(=O)NCc3ccccc3)ccc2c1 | 4.35 µM (active) |
| C[C@@H]1CCN(C(=O)CC#N)C[C@H]1N(C)c1ncnc2[nH]ccc12 | inactive |
| Cc1csc(NC(=O)c2sc3nc4c(c(C(F)(F)F)c3c2N)CCC4)n1 | inactive |
| CCOCCOC(=O)/C=C/c1ccc(OC)cc1 | inactive |
| CC(C)(C)OC(=O)CN(Cc1ccc(Cl)cc1)Cc1ccc([N+](=O)[O-])s1 | 35.5 µM (active) |
| O=C(O)c1cccc(-c2noc(-c3ccccc3F)n2)c1 | inactive |
| CC=CC[C@@H](C)C(=O)[C@H]1C(=O)N[C@@H](C(C)C)C(=O)N(C)CC(=O)N(C)[C@@H](CC(C)C)C(=O)N[C@@H](C(C)C)C(=O)N(C)[C@@H](CC(C)C)C(=O)N[C@@H](C)C(=O)N[C@H](C)C(=O)N(C)[C@@H](CC(C)C)C(=O)N(C)[C@@H](CC(C)C)C(=O)N(C)[C@@H](C(C)C)C(=O)N1C | inactive |
| CCC(C)SSc1ncc[nH]1 (centres undefined) | 24.5 µM (active) |
| COc1ccnc2c1CCCCC2S(=O)c1nc2ccccc2[nH]1 (centres undefined) | inactive |
| O=C(O)[C@@H](c1ccc(OCc2ccc3ccccc3n2)cc1)C1CCCC1 | inactive |

| SMILES | Potency |
| --- | --- |
| CC(O)=C(C#N)C(=O)Nc1ccc(C(F)(F)F)cc1 | inactive |
| COc1ccc(/C=C/C(=O)Nc2ccccc2C(=O)O)cc1OC | inactive |
| O=C(C=CC=Cc1ccc2c(c1)OCO2)N1CCCCC1 | inactive |
| Nc1nc2ccc([N+](=O)[O-])cc2s1 | inactive |
| O=C(O)Cc1ccc(-c2ccccc2)cc1 | inactive |
| O=C(O)[C@H](CC(=O)N1C[C@@H]2CCCC[C@H]2C1)Cc1ccccc1 | inactive |
| CC(=O)Oc1cccc2c1C(=O)c1c(OC(C)=O)cc(C(=O)O)cc1C2=O | inactive |
| COc1ccc(-c2cc(=O)c3c(O)cc(O)cc3o2)cc1O | inactive |
| COc1ccc2nc(NC(=O)Nc3ccccc3)sc2c1 | inactive |
| COc1ccc(C=CC(=O)Nc2ccccc2C(=O)O)cc1OC | inactive |
| O=C1C[C@@H](c2ccc(O)cc2)Oc2cc(O)cc(O)c21 | inactive |
| COc1cccc(-c2ccc(NC(=O)C3=C(C(=O)O)CCC3)c(F)c2)c1 | inactive |
| CS(=O)(=O)c1ccc(-c2cn3ccccc3n2)cc1 | inactive |
| CCCS(=O)c1ccc2nc(NC(=O)OC)[nH]c2c1 (centres undefined) | inactive |
| O=c1[nH]nc(Sc2ncc([N+](=O)[O-])s2)n1-c1ccc2c(c1)OCCO2 | 6.15 µM (active) |
| CCN1/C(=C/C=C/c2sc3ccccc3[n+]2CC)Sc2ccccc21 | inactive |
| CC(=O)Nc1ccc([C@H](C)C(=O)Nc2ncc(C(C)C)s2)cc1 | 6.15 µM (active) |
